Inconclusive results are not listed. A call without a number means that no potency is given here. Activity calls are given as the source filed them. The call rests on the fitted dose curve; in most records, active means well fitted cell-killing curve with a large enough effect; inconclusive means small, poorly fitted or top-dose-only effect; inactive means no such curve, though single readings can be large or run the other way.
Assay: qHTS of pediatric cancer cell lines to identify multiple opportunities for drug repurposing: Primary screen for SK-N-MC cells (AID 1347093)
Conditions: SK-N-MC viability, CellTiter-Glo luminescence, 48 h; series mostly up to 46 µM
Source text: Drug repurposing or repositioning has been offered as a strategy for drug development in oncology programs. This approach has special potential for childhood cancers and other rare or orphan diseases, where the expected return on new drug development has been a disincentive to pharmaceuticals.
In this project we exploit the poly-pharmacology of drugs to discover new indications via phenotypic screening of a panel of 19 well-characterized cell lines derived from solid tumors seen in children and adolescents. The goal is to identify approved drugs with previously unrecognized anticancer properties that has the potential to reveal new mechanisms and biological processes involved in carcinogenesis or drug resistance. We employed a titration-based paradigm (quantitative high-throughput screening or qHTS), where all compounds were tested at multiple concentrations for their effect on cell viability. Concentration-response curves (CRCs) were derived directly from the primary screen, and both potency and efficacy values were used to identify compounds with robust bioactivity profiles. We screened the NIH Chemical Genomics Center (NCGC) Pharmaceutical Collection (NPC) and Mechanism Interrogation Plate (MIPE) small molecule collections of approved and investigational compounds against these cell lines; and measured metabolically active cells after 48 hours of compound treatment as a proxy for cell viability.
Assay Submitter: Nathalia J. Martinez, National Center for Advancing Translational Sciences, National Institutes of Health, Rockville, MD, USA; email: natalia.martinez@nih.gov
[1] Shen, M et al. Quantitative high-throughput phenotypic screening of pediatric cancer cell lines identifies multiple opportunities for drug repurposing. Oncotarget 2017 Dec 19;9(4):4758-4772. PMID 29435139.
The cells were obtained from University of North Carolina (UNC), Pediatric Preclinical Testing Program (PPT), and Coriell Institute (CI).
qHTS cell viability assay:
Cells were assayed in growth media at a density of 500-1,000 cells/well. Five microliters of cells were dispensed into 1,536-well, white, solid-bottom, TC-treated plates (Greiner Bio One) using a multidrop dispenser and incubated at 37 degrees C, 5% CO2, under a humidified atmosphere for 5 hours. Twenty-three nanoliters of compounds and controls (neutral control DMSO or positive control bortezomib at final concentration of 2.3 µM) were subsequently transferred by Kalypsys pintool. For primary screens, the MIPE collection was tested at 11-point dilutions (final concentrations range from 0.78 nM to 46 µM) and the NPC collection at 8-point dilutions (final concentrations range from 0.59nM to 46 µM). Compounds tested in follow-up screens were assayed at 11-point dilutions. Cells were incubated for 48 hours, followed by addition of 3 uL of CellTiter-Glo (Promega). After a 15 min incubation at room temperature, samples were analyzed for luminescence intensity using a ViewLux High-throughput CCD imager equipped with clear filters.
Potency means the concentration at half of the fitted maximal effect.

Q: For `O=C(O)/C=C\C(=O)O`, which Potency is on record?
A: The Potency was “inactive”.

Q: Which Potency does the source give for `Nc1cc(-c2ccncc2)c[nH]c1=O` here?
A: The Potency was “inactive”.

Q: For `O=C(CCN1CCN(CCO)CC1)N1c2ccccc2Sc2ccc(C(F)(F)F)cc21`, which Potency is on record?
A: Its Potency is “inactive”.

Q: For `Cc1[nH]cnc1CN1CCc2c(c3ccccc3n2C)C1=O`, which Potency is on record?
A: The Potency was “inactive”.

Q: Which Potency does the source give for `CCCCCCCCCCCC(=O)[O][Sn]([CH2]CCC)([CH2]CCC)[O]C(=O)CCCCCCCCCCC` here?
A: The Potency was “inactive”.

Q: With `CC(=O)SCC(CC(=O)c1ccc(C)cc1)C(=O)O` (stereo not given) as the compound, how does the Potency read?
A: The Potency was “inactive”.

Q: With `O=C(O)Cc1ccc(-c2ccccc2)cc1` as the compound, how does the Potency read?
A: Its Potency is “inactive”.

Q: With `CN(C)[C@@H]1C(=O)C(C(=O)NCN2CCCC2)=C(O)[C@@]2(O)C(=O)C3=C(O)c4c(O)cccc4[C@@](C)(O)C3C[C@@H]12` (stereo not given in full) as the compound, how does the Potency read?
A: The Potency was “inactive”.

Q: With `CC(C(=O)O)c1ccc(C(=O)c2ccccc2)s1` (stereo not given) as the compound, how does the Potency read?
A: The Potency was “inactive”.

Q: Which Potency does the source give for `CNC(=O)c1c(I)c(NC(=O)CCCCC(=O)Nc2c(I)c(C(=O)O)c(I)c(C(=O)NC)c2I)c(I)c(C(=O)O)c1I` here?
A: Its Potency is “inactive”.

Q: Which Potency does the source give for `Nc1ccc(C(=O)O)c(O)c1` here?
A: Its Potency is “inactive”.

Q: Which activity change, negative = cytotoxic does the source give for `O=C(O)Cc1cccc(-c2cc(CCCCCCc3ccc(O[C@H]4O[C@H](CO)[C@@H](O)[C@H](O)[C@@H]4O)c(-c4cccc(CC(=O)O)c4)c3)ccc2O[C@H]2O[C@H](CO)[C@@H](O)[C@H](O)[C@@H]2O)c1` here?
A: Its activity change, negative = cytotoxic is -8.23% [at 0.597 µM] (inactive).

Q: With `Nc1ccc(O)c(C(=O)O)c1` as the compound, how does the Potency read?
A: The Potency was “inactive”.

Q: With `NCCO` as the compound, how does the Potency read?
A: Its Potency is “inactive”.

Q: For `COc1ccnc2c1CCCCC2S(=O)c1nc2ccccc2[nH]1` (stereo not given), which Potency is on record?
A: Its Potency is “inactive”.

Q: For `CC(C)(C)c1nnc(NS(=O)(=O)c2ccc(N)cc2)s1`, which Potency is on record?
A: The Potency was “inactive”.

Q: For `C=CCCCCCCCCC(=O)O`, which Potency is on record?
A: The Potency was “inactive”.

Q: With `Cc1c(N)c(=O)n(-c2ccccc2)n1C` as the compound, how does the Potency read?
A: The Potency was “inactive”.

Q: With `N=C1N=C(N)c2cc3ccccc3cc21` as the compound, how does the Potency read?
A: Its Potency is 6.86 µM (active).

Q: With `c1ccc2sc(SN3CCOCC3)nc2c1` as the compound, how does the Potency read?
A: The Potency was “inactive”.

Q: Which Potency does the source give for `c1ccc2sc(SSc3nc4ccccc4s3)nc2c1` here?
A: The Potency was “inactive”.

Q: Which Potency does the source give for `O=C(O)Cc1ccc2c(c1)C(=O)c1ccccc1CO2` here?
A: The Potency was “inactive”.

Q: With `N=C(N)N` as the compound, how does the Potency read?
A: Its Potency is “inactive”.

Q: With `C#C[C@]1(O)CC[C@H]2[C@@H]3CCc4cc(O)ccc4[C@H]3CC[C@@]21C` as the compound, how does the Potency read?
A: Its Potency is 4.73 µM (active).

Q: For `CO[C@@]1(NC(=O)Cc2cccs2)C(=O)N2C(C(=O)O)=C(COC(N)=O)CS[C@@H]21`, which Potency is on record?
A: Its Potency is “inactive”.

Q: Which Potency does the source give for `c1ccc(CCNc2nc(-c3ccccc3)cs2)cc1` here?
A: The Potency was “inactive”.

Q: For `Cc1c(Nc2ncccc2C(=O)O)cccc1C(F)(F)F`, which Potency is on record?
A: Its Potency is 21.1 µM (active).

Q: With `Cc1cc(O)c2ccccc2c1O` as the compound, how does the Potency read?
A: Its Potency is 21.1 µM (active).

Q: With `Cc1ccc2c(n1)Oc1ccc(C(C)C(=O)OCC(=O)N(C)C)cc1C2` (stereo not given) as the compound, how does the Potency read?
A: The Potency was “inactive”.

Q: For `CCCOC(=O)c1ccc(O)cc1`, which Potency is on record?
A: The Potency was “inactive”.

Q: With `CCCCCCCCCCCCCCCC(=O)OC(C)C` as the compound, how does the Potency read?
A: The Potency was “inactive”.

Q: With `CCCCCCCCCCCCCCCCCC(=O)O` as the compound, how does the Potency read?
A: The Potency was “inactive”.

Q: For `Cc1ccc(O)c(-n2nc3ccccc3n2)c1`, which Potency is on record?
A: The Potency was “inactive”.

Q: Which Potency does the source give for `Oc1c(Br)cc(Br)c2cccnc12` here?
A: The Potency was 10.6 µM (active).

Q: Which Potency does the source give for `CCCCC1C(=O)N(c2ccccc2)N(c2ccc(O)cc2)C1=O` (stereo not given) here?
A: The Potency was 2.66 µM (active).

Q: For `CC(C(=O)O)c1ccc(C(=O)c2cccs2)cc1` (stereo not given), which Potency is on record?
A: The Potency was “inactive”.

Q: For `Cc1nc2ccccc2n1Cc1ccc(Cl)cc1`, which Potency is on record?
A: The Potency was 18.8 µM (active).

Q: With `COC(=O)Nc1nc2ccc(C(=O)C3CC3)cc2[nH]1` as the compound, how does the Potency read?
A: Its Potency is 1.06 µM (active).

Q: With `CCC1C(=O)OCC1Cc1cncn1C` (stereo not given) as the compound, how does the Potency read?
A: The Potency was “inactive”.

Q: For `C[N+]1(C)[C@@H]2CC(OC(=O)[C@H](CO)c3ccccc3)C[C@H]1[C@@H]1O[C@@H]12` (stereo not given in full), which Potency is on record?
A: The Potency was “inactive”.

Reference: PubChem BioAssay (NCATS)
